Bioassay records (PubChem BioAssay)
rCAG binder = molecules binding r(CAG) RNA repeats; inhibition, % at 3 µM; r(CAG) RNA repeat, TO-PRO-1 dye displacement fluorescence; 1.3% of 370,000 active;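 active means inhibition above the plate cutoff, the mean of all test compounds on that plate plus 3 SD, cut at about 35% in these data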;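 further: 0% = DMSO alone and 100% = 100 µM mitoxantrone as full dye displacement; higher means more dye released from RNA so lower well fluorescence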
PAFAH1B3 inh = PAFAH1B3 (human) inhibition; Q15102; recombinant PAFAH1B3, FP-rhodamine probe, fluorescence polarization; inhibition, % at 3.39 µM; 0.28% of 340,000 active; AID 492972;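 active means inhibition above the screen-wide average of all tested compounds plus 3 SD, cut at about 25% in these data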;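 further: 0% = enzyme with DMSO only and 100% = wells lacking PAFAH1B3 protein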
Target sequence (Q15102 whole entry, looked up): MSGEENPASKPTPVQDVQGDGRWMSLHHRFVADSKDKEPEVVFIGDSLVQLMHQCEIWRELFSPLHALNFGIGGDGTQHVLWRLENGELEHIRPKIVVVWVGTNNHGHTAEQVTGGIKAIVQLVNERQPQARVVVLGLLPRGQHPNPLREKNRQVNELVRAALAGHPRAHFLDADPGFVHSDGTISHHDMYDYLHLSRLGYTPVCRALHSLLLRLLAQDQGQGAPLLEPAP
ZTA counter = blocks Epstein-Barr virus ZTA, an EBNA-1 counter-screen | ZTA-DNA binding, fluorescence polarization | P03206 | 0.15% of 320,000 active | AID 2234 | inhibition, % at 11 µM; in the data active means inhibition above about 33%
PAFAH1B2 FP inh = inhibitors of human PAFAH1B2 | recombinant PAFAH1B2, FP-rhodamine activity probe, fluorescence polarization | inhibition, % at 3.39 µM | 1.2% of 340,000 active;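 active means inhibition above the mean of all tested compounds plus 3 SD, cut at about 24% in these data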;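 further: 0% = enzyme with DMSO and 100% = wells lacking PAFAH1B2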
Target sequence (P68402 whole entry, looked up): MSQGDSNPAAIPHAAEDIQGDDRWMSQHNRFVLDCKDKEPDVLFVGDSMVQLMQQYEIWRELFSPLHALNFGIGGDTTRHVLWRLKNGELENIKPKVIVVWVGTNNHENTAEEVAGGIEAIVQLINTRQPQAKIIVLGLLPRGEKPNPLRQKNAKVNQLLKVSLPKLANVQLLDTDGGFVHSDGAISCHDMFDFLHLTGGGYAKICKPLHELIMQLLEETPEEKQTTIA
EBNA-1 inhibitor = blocks EBNA-1 binding to DNA. AID 1950. EBNA-1 DNA binding, fluorescence polarization. 0.34% of 300,000 active. inhibition, % at 14.8 µM; in the data active means inhibition above about 28%
PAFAH2 inh = inhibitors of human PAFAH2; inhibition, % at 3.39 µM; Q99487; AID 492956; recombinant PAFAH2, FP-rhodamine activity probe, fluorescence polarization; 0.99% of 340,000 active;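 active means inhibition above the mean over all tested compounds plus 3 SD, cut at about 30% in these data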;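 further: inhibitors block probe labeling of enzyme so polarization drops; 0% = enzyme with DMSO and 100% = wells lacking PAFAH2 protein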
* marks the source's active call; other numbers are inactive results; . = no result shown. Only some compounds are listed: those with a hit (about 2.9% of all), similar ones and a draw of the others.

SMILES | rCAG binder | PAFAH1B3 inh | ZTA counter | PAFAH1B2 FP inh | EBNA-1 inhibitor | PAFAH2 inh
COc1ccc(-c2noc(CSc3ccccc3)n2)cc1OC | -1 | 7 | 11 | 24* | 0 | 7
CSC[C@@H]1NC(=S)N(c2ccc(C)cc2)C1=O | 25 | 49* | -13 | 27* | 15 | 15
O=C(COC(=O)CSc1ccc([N+](=O)[O-])cc1)NCCCc1ccccc1 | 4 | 2 | -6 | 30* | 2 | 0
COCCN1CCCc2nc(-c3ccc(F)cc3)ccc21 | 7 | . | . | . | . | .
Cc1ccc(Cc2c(-c3cccc(Cl)c3)nc3ccc(Br)cn23)cc1 | 44* | . | . | . | . | .
Cc1ccc(NC(=S)NC(=O)c2ccc(F)cc2)cc1S(=O)(=O)Nc1cccc(Cl)c1 | 20 | 3 | 11 | -1 | -4 | -14
COC(=O)[C@H](C(C)C)N(CCc1cn(Cc2ccccc2)nn1)S(=O)(=O)c1ccccc1Br | 0 | . | . | . | . | .
Cc1nn(-c2ccccc2)c(C)c1/C=N/NC(=O)c1cccs1 | -3 | 0 | -20 | -4 | 10 | 2
CC(NS(=O)(=O)c1ccccc1)C1CC2CCC1C2 (stereo unspecified) | -4 | 3 | -9 | 25* | -3 | 11
Brc1ccc2cccnc2c1 | -2 | 1 | -13 | 0 | 9 | 2
Cc1cc(C)c(S(=O)(=O)/N=C2\C=CC(=O)C(Cl)=C2)c(C)c1 | . | 12 | -15 | 6 | 5 | 31*
O=S(=O)(c1ccc2nc(-c3ccco3)c(-c3ccco3)nc2c1)N1CCOCC1 | 69* | 12 | -8 | 11 | -4 | 21
COCCNC(=S)N(C)[C@H]1C[C@H]2c3[nH]c4c(-c5ccccc5)cccc4c3CCN2C(=O)[C@H]1[C@H](C)O | 5 | . | . | . | . | .
O=C(O)c1cc(-n2nnnc2SCc2ccc([N+](=O)[O-])cc2)ccc1Cl | 6 | 4 | 0 | 26* | 3 | 4
N#Cc1ccc2nc(-c3ccc(CN4CCC(c5nc6ccccc6[nH]5)CC4)cc3)c(-c3ccccc3)nc2c1 | 13 | . | . | . | . | .
O=C(CCN1C(=O)/C(=C/c2ccccc2F)SC1=S)NCCCN1CCOCC1 | 2 | 2 | 10 | 6 | -8 | 2
N#Cc1nc(COc2ccc(Cl)cc2)oc1NCc1ccc2c(c1)OCO2 | -5 | 3 | 1 | 29* | 8 | -4
Cc1ccc(NC(=O)COC(=O)CC2CCCC2)cc1F | -1 | 0 | . | -2 | . | 79*
COc1ccccc1CNC(=O)COC(=O)CC1CC2CCC1C2 (stereo unspecified) | 0 | 1 | -2 | 5 | . | 34*
O=C1CS/C(=C\S(=O)(=O)c2ccc(Cl)cc2)N1 | 14 | -3 | 2 | 25* | 1 | 1
Cc1ccc(N2CCN(C(C(=O)Nc3c(C)cccc3C)c3cc4ccccc4o3)CC2)cc1 (stereo unspecified) | 4 | . | . | . | . | .
Cc1ccc(S(=O)(=O)NNC(=O)c2cnn(-c3ccccc3)c2-n2cccc2)cc1 | -2 | 2 | -6 | 28* | 2 | 9
CCOC(=O)[C@@]12CCCC3=C1N(CCC3)C(=O)[C@H]2CC(=O)NCCc1ccccc1OC | 0 | . | . | . | . | .
CCCNC(=O)C1CCN(S(=O)(=O)c2ccc(Br)cc2)CC1 | 0 | 4 | -14 | 25* | -8 | 5
CC1(NC(=O)CC(c2ccccc2)(c2ccccc2)c2ccccc2)CCN(CCCc2ccccc2)C1=O (stereo unspecified) | 3 | 7 | 7 | 14 | . | 10
SMILES | rCAG binder | PAFAH1B3 inh | ZTA counter | PAFAH1B2 FP inh | EBNA-1 inhibitor | PAFAH2 inh
Cc1cc(C)cc(NC(=O)/C(C#N)=C/c2cn(CC(=O)NCc3ccco3)c3ccccc23)c1 | 4 | -14 | 19 | -18 | 40* | -38
O=S(=O)(CC1NCc2cc(F)ccc21)NC1CCCC1 (stereo unspecified) | 9 | . | . | . | . | .
O=C(COC(=O)COc1ccc(Br)cc1)NC1CCCC1 | 0 | 8 | . | 14 | . | 12
N#CCC(=O)NN=C1CCCCCCCCCCC1 | 2 | 5 | 2 | 26* | -1 | 3
CSc1ccc(NC(=O)CSc2nc3[nH]c(=O)cc(O)c3s2)cc1 | 56* | 10 | 4 | -1 | . | 8
CCCc1cc2c(=O)c(-c3nc4ccccc4s3)c(COCC(=O)O)oc2cc1O | 55* | -1 | . | 6 | . | -1
O=C(CCCOc1ccccc1)Nc1ccc2c(c1)OCCO2 | -1 | -5 | -13 | -2 | -6 | -7
CC1CCN(S(=O)(=O)c2ccc(NC(=O)CN3CCCC3)cc2)CC1 | -1 | 4 | -5 | 15 | 7 | -1
Cc1cc(C)c(C(=O)N2CCCC(CNC(=O)C3(c4ccc(Cl)cc4)CC3)C2)c(=O)[nH]1 (stereo unspecified) | -4 | -4 | -8 | 25* | -9 | 5
CNc1ccc(Br)cc(C(=O)/C=C/c2ccc(Cl)cc2Cl)c1=O | 34 | 4 | 6 | 4 | -7 | 30*
O=C(COC(=O)CCC(=O)c1cccs1)Nc1ccc(Cl)cn1 | 4 | -4 | -12 | 5 | -3 | 1
CCOC(=O)c1[nH]c2ccccc2c1NC(=O)c1cc(OC)c(OC)c(OC)c1 | -3 | 10 | 17 | -6 | 10 | 4
O=C(COC(=O)c1ccccc1O)Nc1cc(S(=O)(=O)N2CCCCCC2)ccc1Cl | -1 | 3 | 4 | 2 | . | 2
Cc1c(C(=O)OCC(=O)Nc2ccc(S(N)(=O)=O)cc2)oc2c1ccc1ccccc12 | 21 | -4 | 33* | -4 | 72* | -11
CCCCNc1c2c3c(cccc3n(C)c1=O)C(=O)c1ccccc1-2 | . | 63* | 17 | 53* | 1 | 75*
CCCCCCCCCCCCCCCC[n+]1ccc(/C=N/O)cc1 | 15 | 61* | 3 | 33* | -8 | 27
COC(=O)C1(C(=O)OC)c2cc3c(cc2CN(S(=O)(=O)c2ccc(C)cc2)C1CC(C)=O)OCO3 (stereo unspecified) | 6 | . | . | . | . | .
CC(=O)c1cccc(NC(=O)NCCc2ccc(Cl)cc2)c1 | -2 | -4 | -5 | 27* | 5 | 2
Cc1cc(=O)oc2c3c(cc(OCC(=O)N4CCC(C(=O)O)CC4)c12)OC(C)(C)CC3 | 5 | 5 | -1 | 4 | -2 | 9
CC(=O)N1CCCN(S(=O)(=O)c2ccc3c(c2)oc(=O)n3C)CC1 | 0 | . | . | . | . | .
O=C(CSc1nc2ccccc2n1Cc1ccccc1Cl)N/N=C\c1cccc(Oc2ccccc2)c1 | 12 | . | . | . | . | .
CN[C@H]1C[C@H]2c3[nH]c4cccc(-c5cccc(C)c5)c4c3CCN2C(=O)[C@H]1[C@H](C)O | 5 | . | . | . | . | .
COc1ccccc1N=C1SC(C(=O)Nc2cccc(Cl)c2Cl)C(N)=C1C(N)=O (stereo unspecified) | 18 | -1 | 0 | 2 | -7 | 0
COC(=O)c1cc(-c2ccc(C)c3ccccc23)c(=O)n2c1CCC2 | 1 | . | . | . | . | .
CNc1ccccc1C(=O)OC(C)C(=O)Nc1ccc(S(=O)(=O)N2CCCC2)cc1 (stereo unspecified) | 7 | 7 | -8 | -8 | -13 | -2
O=C1NC[C@@H](c2ccccc2)OC(=O)[C@H](Cc2ccc(F)cc2)C/C=C\C[C@H]1CC(=O)N(CCO)Cc1ccccc1 | -5 | 7 | . | 29* | . | 5
COC(=O)[C@]12C[C@H](CC(=O)NCc3cccs3)C(=O)N(Cc3ccc4c(c3)OCO4)C1=C[C@H](COCc1ccccc1)O[C@@H]2C | 6 | . | . | . | . | .
CCOC(=O)C[C@@H]1OC[C@H](C(C)C)N1S(=O)(=O)c1ccc(C)cc1 | 0 | . | . | . | . | .
